Assay results: PubChem BioAssay (NCATS)
Values joined by “and” are separate entries in the source; they are usually repeats but may differ in a detail not shown here. Identical values can stand only once. Inconclusive results are not listed. Active and inactive are the calls of the source. Unless noted, calls follow the shape of the dose curve; as a rule, active = well fitted curve in the direction sought with a large enough effect; inconclusive = small, poorly fitted or top-dose-only effect, or another doubt; inactive = no such curve, though single readings can be large; an effect the other way counts as inactive or inconclusive.

Columns and labels:
[1] = AP1 Signaling Pathway (AID 357; active = well fitted curve in either direction with a large enough effect, not every such curve was filed as active;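 also: ME-180 reporter cells stimulated with EGF at its EC50 level; % is scaled to controls: 0 for no effect and ±100 for the full control effect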)
Method in brief: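 Cells are seeded overnight, exposed to compound titrations and an EC50 level of EGF for 5 hours at 37 °C, then loaded with CCF4 dye for 2.5 hours. Beta-lactamase activity under the AP-1 element is read as a blue/green ratio.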

[2] = target: Cytochrome P450 1A2 (Homo sapiens) (UniProt P05177); experiment: p450-cyp1a2 (AID 410; calls by dose curve; also: potency is read from the fitted curve at half-maximal effect;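 as to activity change, negative = inhibition: -100% = full effect of reference inhibitor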)
Cytochrome P450 1A2 (Homo sapiens), sequence (P05177 whole entry, looked up): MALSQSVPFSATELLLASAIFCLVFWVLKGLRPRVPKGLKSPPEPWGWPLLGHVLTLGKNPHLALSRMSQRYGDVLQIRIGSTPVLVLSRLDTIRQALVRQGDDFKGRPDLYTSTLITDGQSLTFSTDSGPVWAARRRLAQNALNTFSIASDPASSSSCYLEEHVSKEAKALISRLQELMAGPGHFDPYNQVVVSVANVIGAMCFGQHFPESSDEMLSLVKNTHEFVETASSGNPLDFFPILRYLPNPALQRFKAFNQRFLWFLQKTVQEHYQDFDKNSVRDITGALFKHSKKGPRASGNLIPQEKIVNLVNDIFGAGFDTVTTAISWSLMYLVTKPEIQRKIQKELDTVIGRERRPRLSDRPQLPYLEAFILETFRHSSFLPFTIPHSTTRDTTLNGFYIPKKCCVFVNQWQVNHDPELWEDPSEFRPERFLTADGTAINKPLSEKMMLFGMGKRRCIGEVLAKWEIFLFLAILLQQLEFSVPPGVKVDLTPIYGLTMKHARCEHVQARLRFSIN
Method in brief: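 Luminescent readout of luciferin formed from Luciferin-ME by human CYP1A2; data normalized against complete inhibition by 57 uM furafylline. Enzyme 20nM, substrate 100uM at Km, 100mM KPO4 buffer, 60 min reaction at room temperature.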

[3] = Stat Signaling Pathway (AID 446; active = well fitted curve in either direction with a large enough effect, not every such curve was filed as active;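 also: ME-180 cervical cancer cells given 40 pM IL-6 alongside compound; SIE-controlled beta-lactamase reporter measured as 460/530 nm FRET emission ratio; % is scaled to controls: 0 for no effect and ±100 for the full control effect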)
Method in brief: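 ME-180 cells carrying a SIE-driven beta-lactamase reporter are stimulated with 40 pM IL-6 for 5 h at 37C in the presence of compound. The 460/530 nm FRET substrate ratio is read after 2.5 h at RT. Data are normalised to 300 pM IL-6 and to 125 nM JAK inhibitor controls.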

[4] = target: Glucocorticoid receptor (Homo sapiens) (UniProt P04150); experiment: GR-EFC Redistribution (AID 451; calls by dose curve; also: potency is read from the fitted curve at half-maximal effect); settings: CHO-K1 GR-EFC translocation, beta-gal luminescence, 2 h
Glucocorticoid receptor (Homo sapiens), sequence (P04150 whole entry, looked up, the tested form may be a part): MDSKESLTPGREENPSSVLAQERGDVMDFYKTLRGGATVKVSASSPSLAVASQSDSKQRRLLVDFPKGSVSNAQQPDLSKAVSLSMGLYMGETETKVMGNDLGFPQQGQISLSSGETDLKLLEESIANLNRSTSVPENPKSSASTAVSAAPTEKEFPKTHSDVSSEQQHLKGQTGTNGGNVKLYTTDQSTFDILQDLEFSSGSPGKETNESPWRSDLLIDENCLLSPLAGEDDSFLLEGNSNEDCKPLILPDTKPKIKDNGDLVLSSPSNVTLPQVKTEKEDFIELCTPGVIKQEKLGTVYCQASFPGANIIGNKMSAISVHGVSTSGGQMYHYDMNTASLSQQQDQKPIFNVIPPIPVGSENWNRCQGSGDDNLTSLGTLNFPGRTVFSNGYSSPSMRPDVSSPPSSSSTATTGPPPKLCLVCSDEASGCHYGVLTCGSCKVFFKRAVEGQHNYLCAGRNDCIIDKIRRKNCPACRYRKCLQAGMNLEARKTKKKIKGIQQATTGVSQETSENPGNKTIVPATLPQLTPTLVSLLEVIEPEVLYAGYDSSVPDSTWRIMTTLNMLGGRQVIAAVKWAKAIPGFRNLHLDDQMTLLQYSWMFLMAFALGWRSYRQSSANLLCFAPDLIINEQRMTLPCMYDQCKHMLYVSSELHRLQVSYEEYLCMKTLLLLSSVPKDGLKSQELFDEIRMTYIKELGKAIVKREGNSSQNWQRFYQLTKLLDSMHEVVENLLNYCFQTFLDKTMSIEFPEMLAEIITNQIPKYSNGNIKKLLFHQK
Method in brief: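 Translocation of GR-ED fusion to nuclear EA restores b-gal, read by luminescence after 1 h room-temperature detection. Engineered CHO-K1 biosensor cells, 1,000/well, exposed 2 h at 37 C to titrations up to 46 uM final.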

[5] = target: Mitogen-activated protein kinase 10 (Mus musculus) (UniProt Q61831); experiment: JNK3 AlphaScreen Assay (AID 530; active = well fitted curve in either direction with a large enough effect, not every such curve was filed as active;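 also: kinase came from lysate of stimulated human HepG2 cells; signal reports phosphorylation of biotinylated GST-cJun 1-79 at Ser73 with 10 µM ATP; % is scaled to controls: 0 for no effect and ±100 for the full control effect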)
Method in brief: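 Compound titrations were preincubated 15 minutes at room temperature with substrate, antibody and pre-activated JNK3-containing HepG2 lysate. Reactions were started with 10 uM ATP and stopped with EDTA-containing bead buffer for AlphaScreen detection.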

[6] = target: Cytochrome P450 3A4 (Homo sapiens) (UniProt P08684); experiment: qHTS Assay for Activators of Cytochrome P450 3A4 (AID 885); also: nearly all actives have a fitted effect of over 65% in size
Cytochrome P450 3A4 (Homo sapiens), sequence (P08684 whole entry, looked up): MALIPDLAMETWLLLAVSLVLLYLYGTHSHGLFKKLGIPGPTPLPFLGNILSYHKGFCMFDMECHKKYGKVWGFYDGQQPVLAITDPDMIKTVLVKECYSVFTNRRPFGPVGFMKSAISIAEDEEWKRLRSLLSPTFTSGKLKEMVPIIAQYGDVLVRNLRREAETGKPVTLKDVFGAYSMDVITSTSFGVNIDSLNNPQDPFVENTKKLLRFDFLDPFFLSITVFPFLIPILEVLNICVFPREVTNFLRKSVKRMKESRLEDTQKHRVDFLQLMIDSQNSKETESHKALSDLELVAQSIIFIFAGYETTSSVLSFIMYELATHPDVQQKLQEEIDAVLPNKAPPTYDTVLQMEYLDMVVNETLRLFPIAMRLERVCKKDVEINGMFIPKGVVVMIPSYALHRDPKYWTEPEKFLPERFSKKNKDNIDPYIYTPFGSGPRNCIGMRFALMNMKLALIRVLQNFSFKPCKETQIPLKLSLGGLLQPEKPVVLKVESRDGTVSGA
Method in brief: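 Human CYP3A4 (20 nM) with Luciferin-PPXE at 25 uM (its KM) in 200 mM KPO4; 10 min compound preincubation, then NADPH regeneration and 60 min reaction at RT. Luciferin read by luminescence; normalized to 57 uM ketoconazole full inhibition.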

[7] = target: Cytochrome P450 2D6 (Homo sapiens) (UniProt P10635); experiment: qHTS Assay for Inhibitors and Substrates of Cytochrome P450 2D6 (AID 891); also: potency is read from the fitted curve at half-maximal effect; nearly all actives have a fitted effect of over 60% in size
Cytochrome P450 2D6 (Homo sapiens), sequence (P10635 whole entry, looked up): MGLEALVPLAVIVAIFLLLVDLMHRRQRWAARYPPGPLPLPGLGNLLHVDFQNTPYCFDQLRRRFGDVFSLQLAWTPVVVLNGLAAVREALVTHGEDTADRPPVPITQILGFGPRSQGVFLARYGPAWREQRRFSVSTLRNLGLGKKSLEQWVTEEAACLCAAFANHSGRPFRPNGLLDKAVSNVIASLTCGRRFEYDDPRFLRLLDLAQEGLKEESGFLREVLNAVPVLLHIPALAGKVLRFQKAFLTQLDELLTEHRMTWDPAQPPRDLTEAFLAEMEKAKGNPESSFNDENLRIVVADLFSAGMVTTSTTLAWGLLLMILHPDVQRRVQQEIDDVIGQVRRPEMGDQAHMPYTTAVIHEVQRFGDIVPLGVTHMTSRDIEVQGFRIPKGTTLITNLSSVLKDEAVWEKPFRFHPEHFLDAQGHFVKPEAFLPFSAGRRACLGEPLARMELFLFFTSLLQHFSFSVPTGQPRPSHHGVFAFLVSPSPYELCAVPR
Method in brief: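 Human CYP2D6 (5 nM) with 30 uM Luciferin-ME EGE (at Km) in 100 mM KPO4, compound preincubated 10 min, then NADPH regeneration system for 60 min at room temperature. Luciferin read by luminescence; normalized to 1.43 uM quinidine.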

[8] = qHTS Assay for Lipid Storage Modulators (AID 1519; calls by dose curve); settings: Drosophila S3 cells, BODIPY lipid droplet/cell ratio, laser cytometry, cells loaded with oleic acid; for activity change, negative = inhibition: at 57.5 µM (top of the series)
Method in brief: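 Cells seeded at 5,000 per well were treated with compounds over a concentration series and loaded with oleic acid (400 uM, as added). Lipid droplet fluorescence (488 nm excitation, 500-530 nm channel) was read by laser-scanning cytometry and normalized to 20 uM Triacsin C.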

[9] = Counterscreen qHTS for small molecule stabilizers of the endoplasmic reticulum resident proteome: GLuc-NoTag assay (AID 1508627);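 also: SH-SY5Y cells given compound then 100 nM thapsigargin to empty ER calcium; 0% = thapsigargin alone and -100% = DMSO vehicle control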
Method in brief: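 Luminescence of Gaussia luciferase secreted into the medium (coelenterazine, 0.07x final, unlysed cells) was the read-out. Human SH-SY5Y neuroblastoma cells constitutively secreting untagged GLuc received compound for 19 h, then 100 nM thapsigargin for 4 h.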

[10] = Primary qHTS for small molecule stabilizers of the endoplasmic reticulum resident proteome: Secreted ER Calcium Modulated Protein (SERCaMP) assay (AID 1508630); also: % is scaled to controls: 0 for no effect and ±100 for the full control effect
Method in brief: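 GLuc-SERCaMP-expressing SH-SY5Y cells, pretreated 16 h with compound, are challenged with thapsigargin to empty ER calcium stores; after 4 h, coelenterazine is added directly to the medium and luminescence is imaged.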

[11] = test system: HIV-1 nucleocapsid protein NCp7 (binding to TG oligonucleotide); experiment: HIV Nucleocapsid (AID 346; call rule not given here;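 also: potency is read from the fitted curve at half-maximal effect; potency is for inhibitors that block NC binding and lower polarization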); settings: HIV-1 NC / fluorescein-TGTGTGTG probe, fluorescence polarization
Method in brief: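 HIV-1 NC (100 nM) binding to fluorescein-labelled ssDNA TG4xF (10 nM) in Hepes pH 7.5, 250mM NaCl, 1uM ZnCl2, TCEP and 2-mercaptoethanol; compounds pin-transferred, 1 hr room temperature, fluorescence polarization read on CCD imager.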

[12] = target: Lysosomal acid glucosylceramidase (Homo sapiens) (UniProt P04062); experiment: Glucocerebrosidase-p2 (AID 348; in the data active = potency below about 10 µM; also: potency is read from the fitted curve at half-maximal effect); settings: purified GBA, blue fluorogenic substrate, 40 min
Lysosomal acid glucosylceramidase (Homo sapiens), sequence (P04062 whole entry, looked up): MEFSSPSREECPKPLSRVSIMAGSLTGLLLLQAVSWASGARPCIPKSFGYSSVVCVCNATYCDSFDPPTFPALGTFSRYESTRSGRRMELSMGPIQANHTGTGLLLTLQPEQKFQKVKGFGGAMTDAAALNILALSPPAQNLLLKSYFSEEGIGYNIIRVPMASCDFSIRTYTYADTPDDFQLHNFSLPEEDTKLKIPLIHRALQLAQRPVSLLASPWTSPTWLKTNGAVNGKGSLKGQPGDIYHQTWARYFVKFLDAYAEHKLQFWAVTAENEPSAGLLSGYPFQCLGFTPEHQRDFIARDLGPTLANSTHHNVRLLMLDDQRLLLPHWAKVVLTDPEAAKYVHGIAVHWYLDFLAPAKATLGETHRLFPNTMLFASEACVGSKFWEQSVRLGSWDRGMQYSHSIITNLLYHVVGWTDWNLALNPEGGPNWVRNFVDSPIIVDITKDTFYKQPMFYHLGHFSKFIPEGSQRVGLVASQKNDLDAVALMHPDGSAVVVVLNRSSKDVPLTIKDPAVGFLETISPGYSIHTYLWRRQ
Method in brief: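 Compounds titrated from 0.6 nM upwards against 0.2 nM enzyme in pH 5.9 citric acid/KH2PO4, taurocholate, tween-20; blue fluorogenic substrate 80 uM, 40 min room temperature, stopped and read Ex 365/Em 440 for AC50.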

[13] = NFAT Signaling Pathway (AID 444; active = well fitted curve in either direction with a large enough effect, not every such curve was filed as active); settings: Jurkat NFAT-bla M1, carbachol, beta-lactamase ratio, 5 h
Method in brief: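 Read-out: CCF4 FRET ratio (460 nm/530 nm) after 1 h RT dye loading, used for %activity and AC50 from titration series. Cells: Jurkat NFAT-β-lactamase/M1 line, treated with compound plus 1 uM carbachol for 5 h, 37 °C.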

[14] = target: 3',5'-cyclic-AMP phosphodiesterase 4B (Homo sapiens) (UniProt Q07343); experiment: qHTS Assay for Inhibitors of PDE-IV (AID 607; active = well fitted activation curve with a large enough effect in the main read-out, with a control signal flat, not every such curve was filed as active; also: % of control where 0% means no effect)
3',5'-cyclic-AMP phosphodiesterase 4B (Homo sapiens), sequence (Q07343 whole entry, looked up): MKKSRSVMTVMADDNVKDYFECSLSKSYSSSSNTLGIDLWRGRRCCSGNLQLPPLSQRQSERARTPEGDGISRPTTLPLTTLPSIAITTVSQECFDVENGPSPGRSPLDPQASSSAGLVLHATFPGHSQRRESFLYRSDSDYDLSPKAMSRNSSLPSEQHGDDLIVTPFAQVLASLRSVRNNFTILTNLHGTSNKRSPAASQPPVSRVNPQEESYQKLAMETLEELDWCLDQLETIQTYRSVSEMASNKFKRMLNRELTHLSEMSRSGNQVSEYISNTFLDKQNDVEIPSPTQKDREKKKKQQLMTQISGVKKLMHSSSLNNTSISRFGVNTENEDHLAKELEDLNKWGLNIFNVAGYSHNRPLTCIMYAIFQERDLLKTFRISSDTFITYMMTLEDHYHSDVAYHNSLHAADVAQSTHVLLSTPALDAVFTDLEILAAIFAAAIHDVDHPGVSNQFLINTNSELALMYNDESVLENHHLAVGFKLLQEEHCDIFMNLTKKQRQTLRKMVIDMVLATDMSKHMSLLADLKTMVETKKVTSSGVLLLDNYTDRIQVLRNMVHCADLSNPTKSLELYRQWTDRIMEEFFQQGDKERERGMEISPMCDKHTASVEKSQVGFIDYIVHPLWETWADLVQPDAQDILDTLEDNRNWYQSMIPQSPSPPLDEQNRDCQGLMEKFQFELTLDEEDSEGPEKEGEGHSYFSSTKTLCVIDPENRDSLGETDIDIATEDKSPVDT
Method in brief: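 HEK293 ACTOne cells with CNG channel (1000/well), endogenous PDE4; membrane potential dye, compounds up to 22.9 uM final. Fluorescence Ex 535/Em 590; RO 20-1724 (100 uM final) as reference.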

[15] = Cell Viability qHTS for small molecule stabilizers of the endoplasmic reticulum resident proteome (AID 1508629); settings: cell viability counter-screen, 100 nM thapsigargin for final 4 h
[16] = target: Calcium and integrin-binding protein 1 (Homo sapiens) (UniProt Q99828); experiment: Primary qHTS for Identification of Calcium Integrin Binding Protein 1 (CIB1) Competitor (AID 1508620)
Calcium and integrin-binding protein 1 (Homo sapiens), sequence (Q99828 whole entry, looked up): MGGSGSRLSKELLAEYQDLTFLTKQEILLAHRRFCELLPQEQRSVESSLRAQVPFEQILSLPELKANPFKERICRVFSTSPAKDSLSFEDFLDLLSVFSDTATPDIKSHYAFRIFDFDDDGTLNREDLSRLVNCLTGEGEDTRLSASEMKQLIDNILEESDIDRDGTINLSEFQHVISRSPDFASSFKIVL
Method in brief: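 CIB1-GST (1 uM final) and compound incubated 15 min at room temperature before adding FITC-alphaIIb peptide tracer (100 nM final). Competition for binding read by fluorescence polarization (ex 480, em 540) after another 15 min at room temperature.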

[17] = Confirmatory qHTS for small molecule stabilizers of the endoplasmic reticulum resident proteome: Secreted ER Calcium Modulated Protein (SERCaMP) assay (AID 1508628); also: potency is read from the fitted curve at half-maximal effect; nearly all actives have a fitted effect of over 40% in size
Method in brief: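 SH-SY5Y cells stably expressing GLuc-SERCaMP, treated 16 h with compound (primary 1.53, 7.67, 38.3 uM; confirmation 11 concentrations, up to 76.6 uM), then 100 nM thapsigargin for 4 h. Secreted Gaussia luciferase in medium read by coelenterazine luminescence.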

[18] = target: Glucocorticoid receptor (Homo sapiens) (UniProt P04150); experiment: GR-GFP Redistribution (AID 450;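 active = compounds whose dose series gives a full or clear partial fitted curve of increased nuclear translocation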; also: potency is read from the fitted curve at half-maximal effect); settings: U2OS GR-GFP nuclear translocation, laser cytometry, 2 h
[19] = target: Guanine nucleotide-binding protein G(i) subunit alpha-1 (Homo sapiens) (UniProt P63096); experiment: qHTS Assay for Inhibitors of RGS12 GoLoco Motif Activity (Green Fluorophore) (AID 879);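 also: 0% = labeled peptide with Gαi1 and full inhibition = labeled peptide alone without protein; negative values mean loss of peptide binding seen as reduced polarization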
Guanine nucleotide-binding protein G(i) subunit alpha-1 (Homo sapiens), sequence (P63096 whole entry, looked up): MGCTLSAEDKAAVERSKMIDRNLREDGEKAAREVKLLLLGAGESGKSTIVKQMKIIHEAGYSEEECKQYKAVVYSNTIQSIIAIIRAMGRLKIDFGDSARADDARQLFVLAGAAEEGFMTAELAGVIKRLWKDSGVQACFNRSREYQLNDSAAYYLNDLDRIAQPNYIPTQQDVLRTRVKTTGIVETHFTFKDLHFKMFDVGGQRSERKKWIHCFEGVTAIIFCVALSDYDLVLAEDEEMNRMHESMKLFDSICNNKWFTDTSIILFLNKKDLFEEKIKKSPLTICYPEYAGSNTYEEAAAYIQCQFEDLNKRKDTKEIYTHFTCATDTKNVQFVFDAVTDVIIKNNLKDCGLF
Method in brief: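 Fluorescence polarization assay: 50 nM Gαi1 with 10 nM FITC-labeled RGS12 GoLoco peptide in 10 mM Tris pH 7.5, 150 mM NaCl, 0.1 mM GDP, 0.05% NP40, 10 min at room temperature with compound.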

[20] = qHTS Assay for Identification of Small Molecule Antagonists for NFkB Signaling Pathway (AID 895; active = well fitted inhibition curve with a large enough effect in the signal ratio, with a control signal flat, not every such curve was filed as active; the % refers to the signal ratio; also: potency is read from the fitted curve at half-maximal effect)
Method in brief: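 Beta-lactamase reporter read-out (460 and 530 nm emission ratio, 405 nm excitation, 2 hrs substrate loading RT) after 5 hr stimulation with 10 pM TNF alpha in compound-treated NFkB-bla ME-180 cells in low-serum medium.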

[21] = qHTS Assay for Identification of Small Molecule Agonists for Thrombopoietin (TPO) Signaling Pathway (AID 917); also: % is scaled to controls: 0 for no effect and ±100 for the full control effect
Method in brief: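 Murine Ba/F3 cells stably expressing human TPO receptor and a Glycoprotein IIb promoter–luciferase reporter were IL-3-starved overnight, then treated with compounds plus TPO (26 pM final, its EC50) for 24 hrs at 37 C; luminescence was read.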

[22] = target: Muscarinic acetylcholine receptor M1 (Rattus norvegicus) (UniProt P08482); experiment: qHTS Assay for Antagonists of Acetylcholine Muscarinic M1 Receptor: Kinetic Measurement of Intracellular Calcium Response (AID 943);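 also: Fluo-4 calcium signal as peak divided by basal fluorescence over 4 min; nearly all actives have a fitted effect of over 75% in size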
Method in brief: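 Rat M1-CHO cells, 2000/well, overnight → Fluo-4 no-wash dye with probenecid, 1 h 37C → compound 10 min, room temp → basal read 6 s → carbachol EC80 (100 nM) → 4 min kinetic read; peak/basal.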

[23] = target: Pyruvate kinase PKM (Homo sapiens) (UniProt P14618); experiment: qHTS Assay for Activators of Human Muscle Pyruvate Kinase (AID 954; active = well fitted curve in the direction sought with a large enough effect, not every such curve was filed as active;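 also: 0% = uninhibited enzyme and -100% = no enzyme or full thiadiazolimine inhibition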)
Method in brief: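 Purified human PKM2 (0.1 nM) with 0.5 mM PEP (Km) and 0.1 mM ADP in 50 mM imidazole pH 7.2, KCl, MgCl2, 1 h at room temperature; ATP formed read by coupled luciferase luminescence. Normalized to no-enzyme/110 uM thiadiazolimine inhibition; 0.3 nM enzyme column for activation.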

[24] = target: Alpha-galactosidase (Coffea arabica) (UniProt Q42656); experiment: Counterscreen for Glucocerebrosidase Inhibitors: qHTS Assay for Coffee Bean alpha-Galactosidase at pH 4.5 (AID 957);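 also: plate controls were enzyme alone for no effect and no enzyme for full effect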
Alpha-galactosidase (Coffea arabica), sequence (Q42656 whole entry, looked up): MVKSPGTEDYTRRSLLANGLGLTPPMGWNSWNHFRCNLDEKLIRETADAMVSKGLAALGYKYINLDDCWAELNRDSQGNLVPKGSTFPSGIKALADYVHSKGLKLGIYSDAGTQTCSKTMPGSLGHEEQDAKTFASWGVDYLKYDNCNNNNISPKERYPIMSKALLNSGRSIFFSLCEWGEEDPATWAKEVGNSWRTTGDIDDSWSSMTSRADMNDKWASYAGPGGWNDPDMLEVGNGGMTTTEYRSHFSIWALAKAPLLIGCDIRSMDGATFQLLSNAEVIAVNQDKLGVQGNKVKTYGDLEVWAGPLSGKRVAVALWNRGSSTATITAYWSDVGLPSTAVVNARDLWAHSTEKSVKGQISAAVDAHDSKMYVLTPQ
Method in brief: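 Coffee bean alpha-galactosidase 2 nM, substrate 4-MU-alpha-Gal 80 uM, pH 4.5 citrate/Tween-20, 20 min RT. Cpd titration 0.7 nM–77 uM. Stop pH 10, fluorescence 365/440 nm; Hill-equation AC50.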

[25] = target: Alpha-galactosidase A (Homo sapiens) (UniProt P06280); experiment: Counterscreen for Glucocerebrosidase Inhibitors: qHTS Assay for Human alpha-Galactosidase at pH 4.5 (AID 992); also: 0% is about no effect
Method in brief: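 Human enzyme (2 nM) with 80 uM 4-methylumbelliferyl alpha-D-galactopyranoside in 50 mM citric acid, 0.005% Tween-20, pH 4.5, 20 min at room temperature. Compounds 0.7 nM–77 uM; fluorescence Ex 365/Em 440 after pH 10 stop; AC50 from Hill fits.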

[26] = target: alpha-glucosidase (Oryza sativa, rice) (UniProt Q653V4); experiment: Counterscreen for Glucocerebrosidase Inhibitors: qHTS Assay for Rice alpha-Glucosidase at pH 5.0 (AID 997);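 also: 0% = full activity with enzyme and -100% = basal without enzyme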
Method in brief: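 Rice alpha-glucosidase (4 nM final) with 400 uM 4-methylumbelliferyl-alpha-D-glucopyranoside in citrate buffer pH 5.0, 20 min at room temperature, stopped at pH 10; fluorescence 365/440 nm, compounds 0.7 nM–77 uM, AC50 from Hill fits.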

[27] = target: DNA dC->dU-editing enzyme APOBEC-3G (Homo sapiens) (UniProt Q9HC16); experiment: qHTS for inhibitors of Vif-A3G interactions: Validation (AID 588379); also: 0% is about no effect
DNA dC->dU-editing enzyme APOBEC-3G (Homo sapiens), sequence (Q9HC16 whole entry, looked up): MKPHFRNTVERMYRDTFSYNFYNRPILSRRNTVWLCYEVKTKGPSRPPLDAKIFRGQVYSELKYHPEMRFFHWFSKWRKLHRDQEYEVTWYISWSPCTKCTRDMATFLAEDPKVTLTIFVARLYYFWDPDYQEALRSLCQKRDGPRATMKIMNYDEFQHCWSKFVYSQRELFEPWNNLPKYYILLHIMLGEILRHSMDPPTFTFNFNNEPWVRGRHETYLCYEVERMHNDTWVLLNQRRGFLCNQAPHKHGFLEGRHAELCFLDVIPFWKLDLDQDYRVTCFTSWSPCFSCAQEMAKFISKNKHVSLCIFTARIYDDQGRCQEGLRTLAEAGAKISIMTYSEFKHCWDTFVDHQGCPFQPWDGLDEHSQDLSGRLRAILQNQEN
Method in brief: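 HeLa cells stably expressing Vif and A3G-eYFP, 700 cells/well, incubated overnight at 37 deg C, then exposed to compound overnight at 37 deg C. Inhibition of Vif-mediated degradation read as increased yellow fluorescence (Ex 488/Em 500-530) by laser-scanning cytometry.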

[28] = measured here: cell count channel max response
[29] = measured here: lipid channel max response

c1ccc(N2CCC3(CCNCC3)CC2)nc1
29.9%: max response [8, 29]
inactive: outcome [1] | Potency [2] | outcome [3] | Potency [4] > 46 µM | outcome [5] | Potency [6] | activity change, negative = inhibition [8] 6.81% | outcome [9]
active: Potency [7] 1.26 µM
19.9%: max response [8, 28]

O=C(O)c1ccc(NC(=O)N2C[C@H]3C[C@@H](C2)c2cccc(=O)n2C3)cc1
inactive: outcome [10]

c1ccc(N2CCCC3(CCNCC3)C2)cc1
14.8%: max response [8, 29]
4.47%: max response [8, 28]
active: Potency [7] 7.94 µM
inactive: Potency [11] > 20 µM | Potency [12] > 11.4 µM | outcome [1] | activity change, negative = inhibition ([13]; at 7.69 µM (top of the series)) -13.8% | outcome [3] | Potency [4] > 46 µM | Potency [14] | Potency [6] | activity change, negative = inhibition [8] 4.45% | outcome [9] | max response [15] -4.75%

Cc1[nH]c2ccccc2c1P(=S)(c1ccccc1)c1ccccc1
inactive: outcome [16]

c1ccc(N2CC[C@@]3(CCCNC3)C2)cc1
5.01%: max response [8, 28]
10.7%: max response [8, 29]
inactive: Potency [12] > 11.4 µM | outcome [1] | outcome [3] | Potency [4] > 46 µM | outcome [5] | Potency [14] | Potency [6] | activity change, negative = inhibition [8] 5.37% | outcome [9] | max response [15] 3.77%
active: Potency [17] 44.7 µM

N#C/C(=C\c1ccc(O)c(O)c1)C(N)=S
inactive: activity change, negative = inhibition ([13]; at 38 µM (top of the series)) -11.5% | Potency [18] > 46 µM | Potency [4] > 46 µM | outcome [5] | Potency [14] | outcome [19] | Potency [6] | outcome [21] | Potency [22] | outcome [23] | outcome [24] | outcome [25] | outcome [26] | outcome [27]
active: Potency [2] 12.6 µM and 6.31 µM | Potency [20] 5.62 µM | Potency [17] 10 µM
